Screening results (PubChem BioAssay)
TCR activator – activators of T cell receptors. Potency, µM (top dose mostly 9.22 µM), for inactives: at the highest dose activation of IL-2 secretion, hits mostly activators. AID 504894. 330,000 tested, under 10 active. primary human leukocytes, anti-CD3, IL-2 HTRF, 48 h; note: % of control where 0% means no effect
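Primary human leukocytes receive a-CD3 beads and test compound and are incubated 48 hr. Secreted IL-2 is then assayed by HTRF, measuring 665nm acceptor emission after 320nm excitation of the europium donor.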
BCR signal inh – blocks chronic active B-cell receptor signaling. AID 493014. 340,000 compounds, 0.05% hits. Potency, µM (series often up to 46.1 µM), for inactives: top-dose activity change, negative = inhibition, usual class: inhibitors. ABC-DLBCL IkBa-CBG/CBR reporter, luminescence ratio, 4 h; active = well fitted inhibition curve with a large enough effect in the signal ratio, with a control signal flat, not every such curve was filed as active; inconclusive = small, poorly fitted or top-dose-only effect, or effect the other way, or a change in a side signal; the % refers to the signal ratio;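 note: potency is the fitted concentration of half-maximal effect; plate controls were basal doxycycline-induced cells for no effect and cells given 10 µM MG132 for full effect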
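TMD8 human ABC-DLBCL cells with doxycycline-inducible IκBα–green luciferase fusion and unfused red luciferase, in 0.5% FBS medium; compounds up to 46 uM, 4 h at 37C. Green/red luminescence ratio, filter-overlap corrected, fitted to concentration-response curves.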
IL2 activator – IL-2 activation; 360,000 compounds, 0.065% hits; activation, % (series mostly up to about 46 µM); IL-2 activation reporter assay, cell-based qHTS; stimulated with anti-CD3/CD4/CD28 beads; in transgenic mouse T cells; in the data active = activation above about 50%; inconclusive = mostly about 30% to 49%; note: 0% is about no effect
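Using fluorescent plate cytometry, EGFP and DsRed are detected in transgenic mouse T cells stimulated 18 h at 37 degrees C with antibody-coated beads after 60 min compound pretreatment.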
PTHR1 ag – agonists of human PTHR1 parathyroid hormone receptor; HEK293 GP2 PTHR1 cells, GloSensor cAMP luminescence, 1 h; 410,000 compounds, 0.075% hits; Potency, µM (series often up to 115 µM), inactives show top-dose activation, hits mostly activators; note: potency is the fitted concentration of half-maximal effect; nearly all actives have a fitted effect of over 55% in size
Target sequence (Q03431 whole entry, looked up): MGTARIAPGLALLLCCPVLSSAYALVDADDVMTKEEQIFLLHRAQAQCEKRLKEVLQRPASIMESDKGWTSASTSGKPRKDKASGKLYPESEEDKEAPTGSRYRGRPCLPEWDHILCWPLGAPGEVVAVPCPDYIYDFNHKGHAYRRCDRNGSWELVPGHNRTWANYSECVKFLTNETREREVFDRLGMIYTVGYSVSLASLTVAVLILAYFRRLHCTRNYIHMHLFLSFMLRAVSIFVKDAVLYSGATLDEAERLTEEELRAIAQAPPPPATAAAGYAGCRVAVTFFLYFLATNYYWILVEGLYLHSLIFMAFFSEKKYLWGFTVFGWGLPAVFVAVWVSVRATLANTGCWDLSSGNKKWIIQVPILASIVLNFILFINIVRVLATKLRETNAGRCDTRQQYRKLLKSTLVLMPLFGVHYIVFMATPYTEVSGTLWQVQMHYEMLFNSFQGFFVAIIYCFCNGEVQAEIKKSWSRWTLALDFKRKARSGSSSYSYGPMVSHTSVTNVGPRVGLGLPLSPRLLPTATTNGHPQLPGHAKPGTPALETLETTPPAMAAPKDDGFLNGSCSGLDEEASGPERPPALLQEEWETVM
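HEK-293-derived GP2 cells expressing PTHR1 and a GloSensor cAMP reporter, 3,000/well, plated overnight, given luciferin plus IBMX (each 0.5 mM as added) for 1 h at 37 °C, then compound for 1 h at 37 °C. Luminescence was read after 15 min at room temperature.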
BRCA1 expr up – increases BRCA1 expression; MCF7-BRCA1-FFLuc reporter, luminescence, 48 h; response scale: scaled: vehicle 0%, 10 µM genistein 100%; Potency, µM (series often up to 46.1 µM), for the others: top-dose activation, most hits filed as activators; 380,000 compounds, 1.1% hits; AID 624202; note: potency is the fitted concentration of half-maximal effect; nearly all actives have a fitted effect of over 80% in size
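Activators of BRCA1 expression were detected as increased firefly luciferase luminescence in engineered MCF7 cells after 48 h compound incubation. Signals were scaled to genistein 10 microM as full activation.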
Mito fusion act – inhibitors of mitochondrial division or activators of mitochondrial fusion. S. cerevisiae fusion-defective mutant growth rescue, CellTiterGlo 48 h. Potency, µM (titrated, usually from 46.1 µM), for inactives: at the top dose growth rescue (activation), most hits filed as activators. 320,000 compounds, 0.23% hits. AID 485298; note: potency is the fitted concentration of half-maximal effect; % of control where 0% means no effect; nearly all actives have a fitted effect of over 45% in size
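Temperature-sensitive fusion-defective S. cerevisiae (e.g. fzo1-1, mgm1-5) were grown with compound in YPEG medium (3% ethanol, 3% glycerol) for 48 hours at 37C. Growth rescue was measured as viability by CellTiterGlo luminescence after 10 minutes at ambient.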
Active calls of the source: *; i = inactive; ? = inconclusive; . = no result given; [ ] = another dose, or the depositor's remark. Hits are enriched below; roughly 1.3% of the tested compounds scored in any of these assays. Unless noted, calls come from the whole dose curve; as a rule, active = well fitted curve in the direction sought with a large enough effect; inconclusive = small, poorly fitted or top-dose-only effect, or another doubt; inactive = no such curve, though single readings can be large; an effect the other way counts as inactive or inconclusive.

SMILES	TCR activator	BCR signal inh	IL2 activator	PTHR1 ag	BRCA1 expr up	Mito fusion act
O=S(=O)(Oc1ccccc1N1CCCCC1)c1ccccc1	-2%	20%	-3	-24%	3%	-6%
Cn1nnc2c(N3CCN(Cc4ccccc4)CC3)ncnc21	.	.	.	.	24%	.
Fc1ccc(OCc2nc(-c3cccs3)no2)cc1	0%	?	0	-20%	7.9µM*	9%
O=C1c2ccccc2S(=O)(=O)N1CC1CC(c2ccc(Cl)cc2)=NO1 (stereo not drawn)	2%[46.1 µM]	-6%	1	-40%	3.2µM*	16µM*
COc1ccc(C2N=C(N)Nc3nc4ccccc4n32)cc1 (stereo not drawn)	.	-8%	.	50µM*	.	-2%
CCOC(=O)N1CCN(C(C(=O)NC2CCCC2)c2cccc(OC)c2OC)CC1 (stereo not drawn)	.	.	0	i	.	.
Nc1nc(-c2ccc(F)cc2)cs1	0%	2%	4	i	67%	11%
Cc1ccc(NC(=O)c2ccc3nsnc3c2)c(Cl)c1	3%	2%	0	i	1µM*	6%
CCOC(=O)c1ccc(NC(=O)CCn2nnc3ccccc32)cc1	10%[46.1 µM]	0%	-1	-3%	34%	-1%
CCCCN(CCCC)CCNC(=O)CNC(=O)c1cccs1	-3%	-22%	-1	i	4%	32µM*
COc1ccc(NC(=O)c2ccc(NC(=O)c3ccncc3)cc2)cc1	12%	-2%	0	i	3%	4%
O=C(c1ccccc1)c1ccc2c(c1)OCCOCCOCCO2	0%	?	1	-4%	40%	3%
COc1ccccc1C(CNc1ccc(S(=O)(=O)N2CCCC2)cc1[N+](=O)[O-])N(C)C (stereo not drawn)	-2%	?	0	i	-50%	0%
COc1ccc(Nc2nc(-c3c(C)nc4ncccn34)cs2)cc1	3%	3.5µM*	-2	-21%	-64%	17%
COCOCCn1cc(CN2CCS(=O)(=O)N(Cc3ccc(-c4ccc(OC)nc4)cc3)C(C(C)C)C2=O)nn1 (stereo not drawn)	.	.	2	-88%	-7%	.
Cc1ccc(Nc2cc(C)nc(-c3ccccc3O)n2)cc1	7%	?	17	-19%[57.5 µM]	54%	6%
Cc1nn2c(=O)cc(COC(=O)c3cccc(NC(=O)c4cccs4)c3)nc2s1	.	.	.	i	.	.
C(=N\n1cnnc1)/c1ccc(OCc2ccccc2)cc1	.	?	2	i	13µM*	1%
COc1cc(/C=C/c2ccnc3ccccc23)cc(OC)c1OC	.	.	.	.	-50%	.
Cc1ccc(-n2nc(CO)c(C(=O)NC(C)CCCc3ccccc3)n2)cc1C (stereo not drawn)	.	.	.	-85%	.	.
CCc1ccccc1N1C(=O)N(Cc2cc(=O)n3ccccc3n2)c2ccccc2S1(=O)=O	.	?	.	-26%	-29%	.
O=C(Nc1ccn(Cc2ccc(Cl)cc2)n1)c1ccccc1	.	-1%	0	-42%	7.9µM*	8%
Cc1ccc(C)c(OCc2cc(C(=O)N3CCOCC3)no2)c1	2%	2%	0	-19%	18µM*	-4%
CN(C)c1ccc(C(=C2c3ccccc3-c3ccccc32)c2ccc(N(C)C)cc2)cc1	.	.	.	.	18%	.
Cn1nnnc1SCc1csc(Nc2ccccc2)n1	0%	1%	0	i	13µM*	-5%
SMILES	TCR activator	BCR signal inh	IL2 activator	PTHR1 ag	BRCA1 expr up	Mito fusion act
Cc1ccc(/C=C/c2onc(C)c2S(=O)(=O)N2CCC(C(=O)N3CCN(c4cccc(C)c4)C(C)C3)CC2)cc1 (stereo not drawn)	.	.	.	-5%	-6%	.
O=C(C=Cc1ccc2c(c1)OCO2)c1ccccc1	4%	.	-1	-30%	55%	.
Clc1cccc(Nc2ncnc3ccc(Br)cc23)c1	-5%	?	-2	-9%	-62%	5%
CNc1ccc(/C=C2\C=Cc3ccccc32)cc1I	.	.	.	.	-23%	.
O=C(N/N=C/c1cccs1)c1cnccn1	-3%[46.1 µM]	2%	0	i	30%	-4%
COc1cccc(C(=O)NCC(c2cccs2)N2CCc3ccccc32)c1 (stereo not drawn)	-3%	?	-5	-19%	-32%	16µM*
COc1ccc(-c2noc(CSc3nc4ccccc4[nH]3)n2)cc1OC	.	.	.	-33%	-34%	.
Cc1cccc(NC(=S)NC(C)C(c2ccccc2)N2CCN(C)CC2)c1C (stereo not drawn)	3%	1%	0	i	-20%	-5%
CCOC(=O)c1cnc(SCc2cccc(C)c2)nc1N	4%	-3%	-1	-2%[57.5 µM]	10µM*	17%
COc1ccc2nc(NC(=O)c3ccoc3C)sc2c1	.	?	1	-31%	?	-10%
O=c1n(Cc2ccc(Cl)cc2)nc2n1-c1ccccc1OC2	.	.	.	i	5%	.
COc1ccc(C(=O)NC(=S)NC(C)(C)C)cc1Br	-3%	6%	2	-14%[57.5 µM]	11µM*	2%
O=C(c1cc(C2CC2)nn1-c1ccccc1)N1CCN(Cc2ccccc2F)CC1	1%	5%	-5	-1%	-25%	28%
CCn1c(SCC(=O)c2ccccc2)nnc1-c1cnccn1	0%	?	-3	i	10µM*	-2%
Cn1cccc1-c1cc(C(=O)N/N=C/c2ccccc2Cl)[nH]n1	-28%	?	0	-25%	8.9µM*	-3%
COCc1cn(-c2nc3ccccc3s2)nn1	.	.	1	i	11µM*	.
C=CCNC(=O)c1ccc(-c2nc(-c3ccc(Cl)cc3Cl)cs2)cc1	-6%	0%	-1	-7%[57.5 µM]	11µM*	2%
N/C(=N\OC(=O)c1ccco1)c1ccc(Br)cc1	3%	?	0	-8%[57.5 µM]	2.5µM*	5%
C/C(=N\Nc1nncc2ccccc12)c1ccc(C(C)(C)C)cc1	-8%	?	-4	i	2.5µM*	-11%
Nc1ccc2c(c1)C(=O)N(c1ccc3ccccc3c1)C2=O	.	.	.	.	11µM*	.
COC(=O)c1ccc(Cn2nnc3c(=O)[nH]c(C4CCN(S(=O)(=O)c5ccc(F)cc5)CC4)nc32)cc1	-3%	-8%	0	i	-1%	0%
CC(C)Cc1ccc(-c2ccc3nccn3c2)cc1	.	.	-1	-53%	14µM*	.
